# Source: PubChem BioAssay (several laboratories)
# Rows were chosen to be rich in hits. Some 27% of all compounds tested hit in one or more screens of this group.
# CYP2C9 inh – blockers of cytochrome P450 2C9 activity – biochemical, luminescence, ADME assay, primary screen | P11712 | CYP2C9 Supersomes, luciferin-H conversion | inhibition, % at 5 µM | 20% of 96,000 active | AID 777, 2007;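 active = blocking of liver enzyme CYP2C9 beyond about 50% at 5 µM, limit read from the data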
# CYP2C19 inh – blockers of cytochrome P450 2C19 activity – biochemical, luminescence, ADME assay, primary screen; 21% of 96,000 active; AID 778, 2007; inhibition, % at 5 µM; P33261; CYP2C19 Supersomes, luciferin-H EGE luminescence, 30 min;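 active = CYP2C19 inhibition above a set limit at 5 µM in the primary screen, cut at about 50% in these data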;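 note: plate controls were negative control wells for no effect and 2.5 mM tranylcypromine positive control for full effect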
# Target sequence (P33261 whole entry, looked up): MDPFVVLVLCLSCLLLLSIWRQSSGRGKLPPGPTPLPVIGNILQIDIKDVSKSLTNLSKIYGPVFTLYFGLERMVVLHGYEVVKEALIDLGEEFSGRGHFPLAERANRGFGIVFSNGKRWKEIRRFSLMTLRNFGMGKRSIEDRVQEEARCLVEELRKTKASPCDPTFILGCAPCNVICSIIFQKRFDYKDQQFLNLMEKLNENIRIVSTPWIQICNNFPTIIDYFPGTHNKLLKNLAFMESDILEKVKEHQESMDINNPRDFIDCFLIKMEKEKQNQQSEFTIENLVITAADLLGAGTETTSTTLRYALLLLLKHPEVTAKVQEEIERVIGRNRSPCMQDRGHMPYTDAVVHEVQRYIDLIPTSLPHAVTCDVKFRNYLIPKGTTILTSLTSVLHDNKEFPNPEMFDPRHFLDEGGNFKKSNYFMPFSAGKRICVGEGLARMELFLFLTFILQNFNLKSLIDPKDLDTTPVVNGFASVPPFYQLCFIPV
# CYP2C9 act – human CYP2C9 activators, primary screen, biochemical, luminescence; Cytochrome P450 2C9 (Homo sapiens), P11712; recombinant CYP2C9, luciferin-H conversion; active compounds read high; factor 1 = untreated enzyme, 0 = blocked; activation factor at 5 µM; 1.4% of 96,000 active; AID 1024, 2008;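 active = activation factor of 2 or more for CYP2C9 at a 5 µM dose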;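 note: 0 = sulfaphenazole-blocked wells and 1 = vehicle-only wells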
# CYP2C19 activ – human CYP2C19 activators, primary screen, biochemical, luminescence | AID 1025, 2008 | recombinant CYP2C19, luciferin-H EGE luminescence; active compounds read high; 0 = fully inhibited enzyme, 1 = untreated enzyme | Cytochrome P450 2C19 (Homo sapiens), P33261 | 96,000 tested, under 10 active | activation factor at 5 µM;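 active = activation factor of at least 2 at 5 µM in the primary screen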;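 note: 0 = wells with 2.5 mM tranylcypromine and 1 = vehicle-only wells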
# Cav32 inh – Cav3.2 calcium influx blockers – cell-based, Fluo-4 calcium fluorescence, FDSS, MLSMR library, primary screen; 4% of 100,000 active; Cav3.2-expressing cells; active compounds read low; B-score at 10 µM; Voltage-dependent T-type calcium channel subunit alpha-1H (Homo sapiens), O95180;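 active = single-dose well whose peak fluorescence ratio is a statistical outlier from its plate by either plate-standardised score or position-corrected B-score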
# PTK2B oligo ant – antagonists of Pyk2 self-association, primary screen, Q293 cells, FERM NanoBiT luminescence, HTS | z-score (the deposit names both 25 µM and 10 µM) | 0.83% of 99,000 active | active compounds read low;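 active = Z-score of -3 or lower, scaled per plate to the spread of control and sample wells; inactive = z-score above -3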;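 note: negative z-score means lost luminescence so less FERM oligomerization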
# * = called active by the depositor; · = no result given.
SMILES,CYP2C9 inh,CYP2C19 inh,CYP2C9 act,CYP2C19 activ,Cav32 inh,PTK2B oligo ant
O=C(CCSc1ccccc1)NCCN1CCOCC1,-2,49,1,0.5,0.086,-0.43
COc1cc(C(=S)N2CCCC2)ccc1O,-61,88*,1.6,0.1,0.26,0.52
COC(=O)N/N=C/c1cc(Cl)cc(Cl)c1OCc1ccccc1,·,·,·,·,·,-1.8
Cc1ccc(C)c(NC(=O)c2ncn[nH]2)c1,5,0,0.9,1,-4.2*,0.52
CCOc1ccc(S(=O)(=O)Nc2ccccc2C(=O)NCC2CCCO2)cc1 (configuration not stated),35,71*,0.7,0.3,1.1,-0.5
COC(=O)c1ccc(NC(=O)C2CC(=O)N(c3ccc(C)cc3)C2)cc1 (configuration not stated),·,·,·,·,0.9,0.16
Cc1onc(-c2ccccc2)c1C(=O)Nc1ccc(OC(C)C)cc1,·,·,·,·,-0.15,·
COc1cc(OC)cc(-n2nnnc2SCC(=O)N2CCCc3ccccc32)c1,22,49,0.8,0.5,0.25,-0.74
CCc1ccc(OCC(=O)Nc2cc(S(=O)(=O)CC)ccc2O)cc1,79*,3,0.2,1,·,-0.52
CCOC(=O)n1cc(-c2cnc(CNC(=O)C(C)(c3ccccc3)c3ccccc3)o2)c2ccccc21,·,·,·,·,-0.42,·
CCS(=O)(=O)N1CCCC(C(=O)NCc2ccc3c(c2)OCO3)C1 (configuration not stated),6,20,0.9,0.8,0.91,2.1
Cc1ccc2nc(NC(=O)CSc3nc4ccccc4o3)sc2c1,55*,45,0.4,0.5,-0.37,1.5
CCc1ccc2c(c1)cc(CN(C(=S)Nc1cccc(C)c1)C1CC1)c1nnnn12,68*,1,0.3,1,-1.3,-0.06
O=S(=O)(CCc1nc2ccccc2s1)c1ccc(Cl)cc1,12,21,0.9,0.8,-0.12,0.62
O=[N+]([O-])c1ccc2c(c1)C(N1CCOCC1)/C(=C/COc1ccc3ccccc3c1Br)O2 (configuration not stated),48,52*,0.5,0.5,-2.4,0.4
COCCn1nnnc1C(C(C)C)N1CCC(Cc2ccccc2)CC1 (configuration not stated),56*,91*,0.4,0.1,-1.6,-0.98
N#C/C(=C\c1cn(-c2ccccc2)nc1-c1cc2ccccc2o1)c1nc2ccccc2[nH]1,·,·,·,·,·,-0.6
CCOC(=O)Cn1nnnc1C(C(C)C)N(Cc1cccs1)Cc1cc2cc(C)ccc2[nH]c1=O (configuration not stated),64*,84*,0.4,0.2,-2.1,1.1
C=C(C)C1CC=C(C)/C(=N/NC(=O)c2ccc(NC(=O)c3cccc(C)c3)cc2)C1 (configuration not stated),62*,59*,0.4,0.4,·,1.3
O=C1CC(c2ccc(F)cc2)CC(O)=C1C=NCCN1CCN(C(=O)Nc2ccccc2)CC1 (configuration not stated),54*,77*,0.5,0.2,-4.2*,0.89
CC1CCCCC1NC(=O)CSc1nnc(-c2ccccc2)n1N (configuration not stated),56*,88*,0.4,0.1,0.22,2.1
Cc1ccc(Cl)c(OCC(=O)Nc2ccc3c(c2)OCCO3)c1,-12,1,1.1,1,0.053,-0.16
Cc1cc(NC(=O)CCC(=O)N(CCc2ccccc2)C(C(=O)NC2CCCC2)c2ccco2)no1 (configuration not stated),33,38,0.7,0.6,-3.7*,-1.1
Cc1ccc(N2CCN(CCc3nc4cc(NC(=O)c5ccco5)ccc4n3C)CC2)cc1,69*,44,0.3,0.6,·,0.5
CCN1CCN(CCCNC(=O)c2cc3sccc3n2CC)CC1,-6,-12,1.1,1.1,0.00081,·
SMILES,CYP2C9 inh,CYP2C19 inh,CYP2C9 act,CYP2C19 activ,Cav32 inh,PTK2B oligo ant
COc1cc(NC(=O)c2nnn(Cc3ccc(SC)cc3)c2N)cc(OC)c1,13,7,0.9,0.9,-0.093,·
COc1cccc(OCCCCCCN2CCOCC2)c1,29,54*,0.7,0.5,0.3,-0.51
CCOc1cccc(C(=O)Nc2ccc(N3CCN(S(C)(=O)=O)CC3)cc2)c1,53*,34,0.5,0.7,-0.019,-0.19
N#CC(C(=O)CCN1C(=O)C2CC=CCC2C1=O)c1nc2ccccc2[nH]1 (configuration not stated),25,19,0.8,0.8,0.0013,-0.62
CC(=O)O[C@@H]1C[C@H]2C(C)=C[C@H]3OC(=O)[C@@H](C)[C@H]3C[C@H]2[C@]1(C)O,·,·,·,·,0.027,·
Cc1cc(C)c(S(=O)(=O)N(C)Cc2cnn(C)c2)c(C)c1,-97,88*,2*,0.1,-0.033,-0.06
Cc1ccc(S(=O)(=O)NC2CCCC(C(=O)O)C2)cc1 (configuration not stated),-13,-13,1.1,1.1,0.56,1.4
COc1ccc(C(=O)O)cc1S(=O)(=O)N(C)CCc1cccnc1,15,-3,0.8,1,0.034,0.3
O=C(CCN1CCCCCC1)Nc1cccc(F)c1,2,-21,1,1.2,0.11,-0.07
Cc1ccc2[nH]c3c(c2c1)CN(C(=O)CN1CC(C)OC(C)C1)CC3 (configuration not stated),35,71*,0.6,0.3,-0.14,-0.53
CCS(=O)(=O)c1ccc(-c2csc(-c3ccccc3)n2)c(Cl)c1Cl,14,16,0.9,0.8,0.1,-0.31
O=C(Nc1cccnc1)c1ccc(COc2ccccc2Br)o1,60*,89*,0.4,0.1,0.0038,-0.26
CN1CCN(C(=S)Nc2ccc(Cl)cc2Cl)CC1,11,9,0.9,0.9,0.89,0.52
Cn1c(=O)[nH]c(=O)c2c1nc(CN1CCN(Cc3ccccc3)CC1)n2CC(N)=O,-11,-7,1.1,1.1,-1.4,·
CCOC(=O)C(C(=O)OCC)C(C)C#CCN1CCCCC1 (configuration not stated),-22,28,1.2,0.7,1.5,-0.65
c1ccc(NCc2nc(-c3ccccc3)no2)cc1,76*,87*,0.2,0.1,-0.084,-0.72
CCC(=O)N1CCN(c2ccccc2NC(=O)c2ccc(OC)c(Cl)c2)CC1,82*,74*,0.2,0.3,0.35,-0.26
Clc1ccc(OCc2nnc(-c3ccccc3Br)o2)cc1,14,96*,0.9,0,-0.65,1.1
CC1(C)SC(=S)N(Cc2ccc3c(c2)OCO3)C1N(O)C(=O)NC1CCCCC1 (configuration not stated),72*,42,0.3,0.6,-2.3,-2
CC(=O)NS(=O)(=O)c1cccnc1Nc1ccc(Cl)cc1,85*,5,0.2,1,-0.57,1.6
CCCCC1=CC2=C(c3ccco3)C(=O)C(C)(OC(=O)c3ccc(OC)cc3)C(=O)C2=CN1c1ccccc1 (configuration not stated),·,·,·,·,-1.5,·
O=S(=O)(c1ccccc1)N1CCn2c(nc3ccccc32)C1,24,71*,0.8,0.3,0.92,·
O=C(CSc1cccc(C(F)(F)F)c1)NC(=O)NCc1ccco1,-2,26,1,0.7,-5.3*,-0.17
